Rows were chosen to be rich in hits. Some 3.6% of all compounds tested hit in one or more screens of this group.
AmpC detergent: AmpC beta-lactamase inhibition with detergent present; Potency, µM (highest dose often 114 µM), hits mostly inhibitors; AmpC hydrolysis of nitrocefin, absorbance 480 nm, 0.01% Triton; P00811; 370,000 tested, 0.041% active; further: nearly all actives have a fitted effect of over 25% in size
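AmpC (5.3 nM in the dispensed reagent) in 20 mM phosphate pH 7.0 with 0.01% (detergent screen) or 0.0001% Triton X-100 was preincubated with compounds for 15 min at room temperature. Nitrocefin was then added from an 800 uM solution, and hydrolysis was followed at 480 nm.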
Sm TGR inh: inhibitors of Schistosoma mansoni thioredoxin glutathione reductase | Q962Y6 | purified TGR, DTNB reduction, TNB absorbance 405 nm | Potency, µM (doses to about 114 µM), usual class: inhibitors | 360,000 tested, 3% active | AID 485364; further: nearly all actives have a fitted effect of over 60% in size
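Kinetic colorimetric format: TGR-catalysed, NADPH-driven DTNB reduction monitored via TNB absorbance. Enzyme dispensed at 20 nM; compound exposure 15 min at room temperature before reaction start.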
AmpC inh no detg: inhibitors of E. coli AmpC beta-lactamase without detergent. 330,000 tested, 0.52% active. P00811. AmpC nitrocefin hydrolysis, absorbance 480 nm, 0.0001% Triton. AID 485341. Potency, µM (titrated, usually from 57.1 µM), usual class: inhibitors; further: nearly all actives have a fitted effect of over 20% in size
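20 mM phosphate pH 7.0 + 0.01% (detergent screen) or 0.0001% Triton X-100; 5.3 nM AmpC reagent; cpd preinc 15 min RT; nitrocefin (800 uM stock) to start; A480 q20 s × 4 min; Activity was normalised to no-enzyme and no-compound control wells.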
Giardia FBPA inh: blocks Giardia fructose-bisphosphate aldolase activity; purified Giardia FBPA; Potency, µM (highest dose often 59.6 µM), usual class: inhibitors; 290,000 tested, 0.71% active; AID 2451; further: nearly all actives have a fitted effect of over 55% in size
Target sequence (A8B2U2 whole entry, looked up): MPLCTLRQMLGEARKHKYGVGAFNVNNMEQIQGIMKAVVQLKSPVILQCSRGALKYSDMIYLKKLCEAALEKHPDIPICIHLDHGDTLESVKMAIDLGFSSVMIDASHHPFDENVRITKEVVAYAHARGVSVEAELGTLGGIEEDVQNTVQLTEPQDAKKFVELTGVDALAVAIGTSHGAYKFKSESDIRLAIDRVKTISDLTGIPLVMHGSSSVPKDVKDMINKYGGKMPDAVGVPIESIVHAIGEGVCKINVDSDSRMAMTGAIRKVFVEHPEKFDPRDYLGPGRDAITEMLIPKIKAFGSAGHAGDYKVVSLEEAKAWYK
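Giardia FBPA (40 nM reagent) was preincubated 10 min at RT with compound (up to 57.5 uM final), then substrate plus GAPDH/TPI/NAD/arsenate coupling system with diaphorase/resazurin was added; resorufin fluorescence (525/598 nm) was read after 20 min.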
Hits are given with their value; 0 = inactive; ? = inconclusive; - = no result given. The call rests on the fitted dose curve; in most records, active means well fitted curve in the direction sought with a large enough effect; inconclusive means small, poorly fitted or top-dose-only effect, or another doubt; inactive means no such curve, though single readings can be large; an effect the other way counts as inactive or inconclusive.

SMILES	AmpC detergent	Sm TGR inh	AmpC inh no detg	Giardia FBPA inh
CC(=O)NC12CC3CC(C1)CC(C(=O)Nc1nc4ccc(S(C)(=O)=O)cc4s1)(C3)C2	0	0	0	-
O=C(c1cccn1-c1nnc(N2CCCCC2)s1)N1CCN(c2ccc(Cl)cc2)CC1	0	0	-	-
Cc1ccc2cccc(NC(=O)c3ccc(-c4ccc(Br)cc4)o3)c2n1	0	0	-	-
Cc1cccc(N2CCN(C(=O)Cn3c(=O)c4cccn4c4ccc(F)cc43)CC2)c1C	0	0	-	-
COc1ccccc1CN1CCNC(=O)C1CC(=O)O (configuration not stated)	0	79.4µM	0	0
COc1cc2c(C(=O)NCc3ccc(C)o3)cn(CC(C)C)c(=O)c2cc1OC	?	10µM	0	0
CN(C(=O)CC1C(=O)NCCN1CC(c1ccccc1)c1ccccc1)C(C1CC1)C1CC1 (configuration not stated)	0	44.7µM	0	0
Cc1c(S(=O)(=O)c2ccccn2)c(N)n(Cc2cccc(Cl)c2)c1C	0	2µM	0	0
COc1ccc(Cc2nnc(N/N=C/c3ccc(O)cc3O)[nH]c2=O)cc1OC	0	0	0	0
Cc1ccc(/C=C/C(=O)c2ccccc(=O)c2O)cc1C	?	32µM	0	?
CCC(C(=O)Nc1ccc(C(C)=O)cc1)n1c(C)c2cnn(-c3ccccc3)c(=O)c2c1C (configuration not stated)	0	0	-	-
CCOC(=O)c1cc2occc2n1CC(=O)N1CCCc2ccccc21	0	8.9µM	0	0
Cc1ccc(N2C(=O)[C@@H]3[C@H](C2=O)C2CCCN2[C@@H]3C(=O)c2ccccc2)cc1 (some centres not stated)	0	32µM	0	?
COc1cc2c(cc1OC)C(c1ccccc1O)N(C1CC(=O)N(c3ccccc3)C1=O)CC2 (configuration not stated)	0	10µM	0	0
CCC1=C(c2ccc(C)cc2)S(=O)(=O)N=C1N1CCC(C(=O)Nc2ccccc2C(=O)OC)CC1	0	0	-	-
COCCn1c(SCC(=O)Nc2ccccc2C(F)(F)F)nc2ccccc2c1=O	0	0	0	0
CCCN1C(=O)S/C(=C\c2ccc(N3CCOCC3)o2)C1=O	0	8.91µM	0	?
Cn1nnnc1Sc1ncnc2scc(-c3ccccc3)c12	?	0	0	0
O=C(C1=C[C@@H](C2CCCCC2)C[C@@H](OCCCCO)O1)N1CCN(Cc2ccc3c(c2)OCO3)CC1	0	0	0	0
Cc1ccc(/C=c2\sc3n(c2=O)CN(c2ccc(Br)cc2)CN=3)o1	0	13µM	0	?
CC1=C(C(=O)N2CCOCC2)C(c2ccc(O)cc2)NC(=S)N1 (configuration not stated)	0	0	0	0
O=C1NC(=O)N(c2ccc(Cl)cc2)C(=O)/C1=C/c1coc2ccc(O)cc2c1=O	0	1µM	0	0
CC(=O)Nc1ccc(S(=O)(=O)NCCSCc2ccco2)cc1	0	?	0	0
O=C(NCc1ccc(Cl)cc1)C(=O)NCC(c1ccco1)S(=O)(=O)c1cccs1 (configuration not stated)	0	39.8µM	-	-
CN(Cc1ccccn1)C(=O)CC1C(=O)NCCN1Cc1ccc(F)cc1Cl (configuration not stated)	0	45µM	0	-
SMILES	AmpC detergent	Sm TGR inh	AmpC inh no detg	Giardia FBPA inh
Cc1ccc(S(=O)(=O)n2nc(OC(=O)c3ccccc3C)cc2N)cc1	0	0	32µM	0
Cc1ccc2cc(C#N)c(SCc3nnc(-c4ccccc4[N+](=O)[O-])o3)nc2c1	0	0	0	0
CC(=O)c1ccc(NC(=S)NC(NC(=O)c2ccco2)C(Cl)(Cl)Cl)cc1 (configuration not stated)	0	?	12.6µM	0
O=CN1CCCN(C(=O)CC2C(=O)NCCN2Cc2cccc(Oc3ccccc3)c2)CC1 (configuration not stated)	0	13µM	0	-
COc1ccc(N2C(=O)NC(=O)/C(=C\c3cn(C)c4ccccc34)C2=O)cc1	0	?	0	0
N#C/C(=C\c1ccc(O)c(O)c1)C(=O)NCCCCc1ccccc1	-	-	-	0
CC(=O)N1C(C(=O)O)Cc2c([nH]c3ccccc23)C1(C)C (configuration not stated)	0	0	0	0
COc1ccc(CN2CCN(C3CCSCC3)CC2CCO)c(C)c1C (configuration not stated)	0	35µM	0	0
Cc1ccccc1-n1nc2c(c1NC(=O)CCCl)CSC2	0	18µM	0	0
Cc1nc2ccccn2c1C(=O)N/N=C/c1ccc(CNC(=O)C(=O)Nc2ccccc2)o1	?	0	0	0
CCCNC(=O)Cn1sc2nc(C)cc(C)c2c1=O	79µM	?	?	0
Cc1ccc(N2C(=O)C3C4C=CC(C4)C3C2=O)cc1C (configuration not stated)	0	0	0	0
COc1cc(N)c(Cl)cc1C(=O)OCC(=O)NC(=O)NCc1ccco1	-	-	0	-
Cc1cccc(OCC(=O)OCc2cc(=O)n3nc(C4CC4)sc3n2)c1	0	0	-	-
O=C(/C=C/c1ccco1)NCc1ccccn1	0	3.5µM	0	0
CC(/C=C/c1ccco1)=N/NC(=O)c1ccccc1Cl	0	22.4µM	0	0
Oc1ccc2c(c1)C1CCCC1(N1CCOCC1)O2 (configuration not stated)	0	28.2µM	0	?
CCOc1ccc(N2C(=O)C3CC(C)=C(C)CC3C2=O)c([N+](=O)[O-])c1 (configuration not stated)	?	20µM	0	0
CC(C)(C)C(=O)NC(=S)NCCc1ccccc1	0	20µM	0	0
COc1ccc(-c2nc(CS(=O)CC(=O)N3CCN(C)CC3)c(C)o2)cc1OC (configuration not stated)	?	?	0	0
O=C(C1=C[C@H](C2CCCCC2)C[C@H](OCCCCO)O1)N1CCN(Cc2ccccc2)CC1	0	35µM	0	0
Oc1c(CN2CCc3ccccc3C2)cc(Cl)c2cccnc12	?	0	0	?
CCOc1ccc(C)cc1S(=O)(=O)Nc1ccc(Cl)cn1	?	0	0	0
C/C(=N/NC(=O)CSc1nc2ccccc2n1C)c1ccco1	0	0	0	0
CCS(=O)(=O)c1ncc(Cl)c(C(=O)N2CCN(c3ccc(OC)cc3)CC2)n1	0	35µM	-	-
SMILES	AmpC detergent	Sm TGR inh	AmpC inh no detg	Giardia FBPA inh
O=C(O)c1ccc2c(c1)C(=O)N([C@H](Cc1ccc(O)c(O)c1)C(=O)O)C2=O	?	12.6µM	0	0
O=C(O)c1cccc(-c2noc(-c3cccc(Cl)c3)n2)c1	0	?	0	-
CCOC(=O)Cc1csc(NC(=O)Nc2ccc(Cl)cc2)n1	0	0	0	0
Cc1cccc(OCCn2cccc2/C=C2/C(=O)NC(=O)N(Cc3ccco3)C2=O)c1	0	4µM	0	0
COc1ccc(-c2cc3ccc(O)c(CN4CCCCC4C)c3oc2=O)cc1OC (configuration not stated)	0	0	-	-
Cc1ccc2c(CC(=O)Nc3ccc(S(=O)(=O)N4CCCCC4C)cc3)coc2c1 (configuration not stated)	0	0	-	-
COc1ccc(S(=O)(=O)Cc2ccc(C(=O)NCc3ccco3)o2)cc1	?	39.8µM	0	0
CCOc1ccc(C(=O)/C=C/c2cn(CC(O)CN3CCc4ccccc43)c3ccccc23)cc1 (configuration not stated)	0	0	-	-
O=S(=O)(c1ccccc1)N1CCN(Cc2c(O)ccc3ccccc23)CC1	-	-	0	-
COc1ccccc1N1CCN(C2CC(=O)N(c3ccc(F)cc3)C2=O)CC1 (configuration not stated)	0	?	0	0
CC(C)OC(=O)C(=O)NNc1ccccc1	0	0	0	0

Compound activity (PubChem)
